According to PubChem BioAssay:
Several values for one entry are separate records, joined by “and”; a condition that tells them apart may be missing. Equal entries are not always repeated. Activity calls are given as the source filed them.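 Rule for the calls: active = thallium flux through the channel raised or lowered by more than 3 SD from vehicle-only wells, actives on both sides; inactive = the rest.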 Non-standard residues stand in square brackets, D forms with d. Residues, ends and D or L forms follow the SMILES beside them. pGlu = O=C1CC[C@@H](C(=O)O)N1; Thz = O=C(O)[C@@H]1CSCN1

System: F380Y
Assay: BK channel mutant inhibitors and activators – cell-based, U2OS BacMam, thallium flux, beta subunits, selectivity assay, profiling panel (AID 1259406);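 note: initial slope of Thallos dye fluorescence rise after thallium is added; log ratio against the mean of 0.3% DMSO vehicle wells on the same plate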
Settings: U2OS BacMam BK variants, at 30 µM

Log fold change Tl+ flux, inactive:
CC(CCCCC(=O)Nc1ccc(C(F)(F)F)cc1)NCCc1cnc[nH]1 (stereo not given) 0.0425
O=C(c1ccc(OCCN2CCCCC2)cc1)c1c(-c2ccc(O)cc2)sc2cc(O)ccc12 0.0852
O=C1CC[C@@H](C(=O)N2CSC[C@H]2C(=O)O)N1 ([pGlu]-[Thz]-OH) -0.0365
CN/C(=C\[N+](=O)[O-])NCCSCc1csc(CN(C)C)n1 0.0132
CNCC[C@@H](Oc1ccccc1C)c1ccccc1 0.0847
Cc1cccc(CCN2CCC(C(=O)c3ccc(NS(C)(=O)=O)cc3)CC2)n1 0.00945
CN(C)CCOc1ccc(/C(=C(/CCCl)c2ccccc2)c2ccccc2)cc1 0.00227
CC(C)(S)C(N)C(=O)O (stereo not given) 0.0383
CC[C@H]1OC(=O)[C@H](C)[C@@H](O[C@H]2C[C@@](C)(OC)[C@@H](O)[C@H](C)O2)[C@H](C)[C@@H](O[C@@H]2O[C@H](C)C[C@H](N(C)C)[C@H]2O)[C@](C)(O)C[C@@H](C)CN(C)[C@H](C)[C@@H](O)[C@]1(C)O 0.0649
NCC(O)c1ccc(O)c(O)c1 (stereo not given) -0.00325
CN1CC(=O)N2[C@H](c3ccc4c(c3)OCO4)c3[nH]c4ccccc4c3C[C@@H]2C1=O 0.0711
COC(=O)c1sccc1NN=C(C)c1ccc(NC(=O)C(Cl)Cl)cc1 0.0593
Cc1cnc(C(=O)NCCc2ccc(S(=O)(=O)NC(=O)NC3CCCCC3)cc2)cn1 -0.0483
C/C(=C\C(=O)OCCCCCCCCC(=O)O)C[C@@H]1OC[C@H](C[C@@H]2O[C@H]2[C@@H](C)[C@H](C)O)[C@@H](O)[C@H]1O 0.0421
FC(F)(F)c1cc(C=Cc2noc(-c3ccc(CN4CCCC4)cc3)n2)cc(C(F)(F)F)c1 -0.0963
C[C@H]1O[C@H](O[C@H]2[C@H](O)[C@@H](O)[C@@H](O[C@H]3[C@H](O)[C@@H](O)C(O)O[C@@H]3CO)O[C@@H]2CO)[C@H](O)[C@@H](O)[C@@H]1N[C@H]1C=C(CO)[C@@H](O)[C@H](O)[C@H]1O (stereo not given in full) -0.0255
COc1ccc2[nH]c(S(=O)Cc3ncc(C)c(OC)c3C)nc2c1 (stereo not given) 0.0414
CN1[C@@H]2CCC[C@H]1CC(NC(=O)c1nn(C)c3ccccc13)C2 (stereo not given in full) 0.0826
COc1c(N2C[C@@H]3CCCN[C@@H]3C2)c(F)cc2c(=O)c(C(=O)O)cn(C3CC3)c12 0.00312
CCN(CC)CC#CCOC(=O)C(O)(c1ccccc1)C1CCCCC1 (stereo not given) -0.0501
COc1nc(C)nc(Cl)c1NC1=NCCN1 -0.00461
CC(Cc1ccc(O)c(O)c1)(NN)C(=O)O (stereo not given) -0.0414
CSc1nc(C)nc(Sc2cccc(C(F)(F)F)c2)c1C#N -0.0573

Log fold change Tl+ flux, active:
CCCCN1CCCC1CNC(=O)c1cc(C#N)c2ccccc2c1OC (stereo not given) -0.12
Cc1cc2c(s1)Nc1ccccc1N=C2N1CCN(C)CC1 0.136

System: F380Y/beta1
Assay: as above
Settings: U2OS BacMam BK variants, at 30 µM

Log fold change Tl+ flux, inactive:
O=C1CN2Cc3c(ccc(Cl)c3Cl)N=C2N1 0.0415
COC(=O)C[C@](O)(CCCC(C)(C)O)C(=O)O[C@@H]1C(OC)=C[C@]23CCCN2CCc2cc4c(cc2[C@H]13)OCO4 -4.2e-05
CNCC[C@H](Oc1cccc2ccccc12)c1cccs1 -0.085
O=c1[nH]c(=O)n(C2CCCO2)cc1F (stereo not given) 0.033
CSc1nc2cc(Oc3cccc(Cl)c3Cl)c(Cl)cc2[nH]1 0.0498
CN(C)CCc1c[nH]c2ccc(Cn3cncn3)cc12 -0.0483
COc1ccc(C[C@H](C)NC[C@@H](O)c2ccc(O)c(NC=O)c2)cc1 -4.2e-05
CC(C)C[C@H](NC(=O)[C@@H](O)[C@H](N)Cc1ccccc1)C(=O)O -0.0233
C[C@@H](c1ncncc1F)[C@](O)(Cn1cncn1)c1ccc(F)cc1F -0.0167
CN(C)CCCC1(c2ccc(F)cc2)OCc2cc(C#N)ccc21 (stereo not given) 0.0236 and -0.0159
CCOC(=O)c1ccc(OC(=O)CCCCCN=C(N)N)cc1 -0.00638
Cc1c(C(=O)NN2CCCCC2)nn(-c2ccc(Cl)cc2Cl)c1-c1ccc(I)cc1 -0.0372
CC(C)NCC(O)c1ccc(NS(C)(=O)=O)cc1 (stereo not given) -0.0363
O=C(NC(=O)c1ccccc1Oc1ccc(Cl)cc1Cl)Nc1cc(Cl)cc(Cl)c1 0.0216
CC(=O)NC[C@H]1CN(c2ccc(N3CCOCC3)c(F)c2)C(=O)O1 0.0152
CC(CCCCC(=O)Nc1ccc(C(F)(F)F)cc1)NCCc1cnc[nH]1 (stereo not given) 0.0554
O=C(c1ccc(OCCN2CCCCC2)cc1)c1c(-c2ccc(O)cc2)sc2cc(O)ccc12 0.00638
O=C1CC[C@@H](C(=O)N2CSC[C@H]2C(=O)O)N1 ([pGlu]-[Thz]-OH) 0.0192
CN/C(=C\[N+](=O)[O-])NCCSCc1csc(CN(C)C)n1 -0.0313
CNCC[C@@H](Oc1ccccc1C)c1ccccc1 -0.000881
Cc1cccc(CCN2CCC(C(=O)c3ccc(NS(C)(=O)=O)cc3)CC2)n1 0.0315
CN(C)CCOc1ccc(/C(=C(/CCCl)c2ccccc2)c2ccccc2)cc1 -0.0377
CC(C)(S)C(N)C(=O)O (stereo not given) -0.0205
CC[C@H]1OC(=O)[C@H](C)[C@@H](O[C@H]2C[C@@](C)(OC)[C@@H](O)[C@H](C)O2)[C@H](C)[C@@H](O[C@@H]2O[C@H](C)C[C@H](N(C)C)[C@H]2O)[C@](C)(O)C[C@@H](C)CN(C)[C@H](C)[C@@H](O)[C@]1(C)O 0.00314
NCC(O)c1ccc(O)c(O)c1 (stereo not given) 0.00151
CN1CC(=O)N2[C@H](c3ccc4c(c3)OCO4)c3[nH]c4ccccc4c3C[C@@H]2C1=O 0.0938
COC(=O)c1sccc1NN=C(C)c1ccc(NC(=O)C(Cl)Cl)cc1 -0.0356
Cc1cnc(C(=O)NCCc2ccc(S(=O)(=O)NC(=O)NC3CCCCC3)cc2)cn1 -0.0347
C/C(=C\C(=O)OCCCCCCCCC(=O)O)C[C@@H]1OC[C@H](C[C@@H]2O[C@H]2[C@@H](C)[C@H](C)O)[C@@H](O)[C@H]1O -0.0188
FC(F)(F)c1cc(C=Cc2noc(-c3ccc(CN4CCCC4)cc3)n2)cc(C(F)(F)F)c1 0.0303
C[C@H]1O[C@H](O[C@H]2[C@H](O)[C@@H](O)[C@@H](O[C@H]3[C@H](O)[C@@H](O)C(O)O[C@@H]3CO)O[C@@H]2CO)[C@H](O)[C@@H](O)[C@@H]1N[C@H]1C=C(CO)[C@@H](O)[C@H](O)[C@H]1O (stereo not given in full) 0.0224
COc1ccc2[nH]c(S(=O)Cc3ncc(C)c(OC)c3C)nc2c1 (stereo not given) 0.0445
CN1[C@@H]2CCC[C@H]1CC(NC(=O)c1nn(C)c3ccccc13)C2 (stereo not given in full) 0.016
COc1c(N2C[C@@H]3CCCN[C@@H]3C2)c(F)cc2c(=O)c(C(=O)O)cn(C3CC3)c12 -0.0479
CCN(CC)CC#CCOC(=O)C(O)(c1ccccc1)C1CCCCC1 (stereo not given) -0.0697
COc1nc(C)nc(Cl)c1NC1=NCCN1 -0.0516
CC(Cc1ccc(O)c(O)c1)(NN)C(=O)O (stereo not given) 0.04
CSc1nc(C)nc(Sc2cccc(C(F)(F)F)c2)c1C#N 0.0287
Cc1cc2c(s1)Nc1ccccc1N=C2N1CCN(C)CC1 0.0857

Log fold change Tl+ flux, active:
CCCCN1CCCC1CNC(=O)c1cc(C#N)c2ccccc2c1OC (stereo not given) -0.109
